High-throughput results deposited in PubChem BioAssay by several laboratories.
Most compounds without a hit are left out; they make up all but 2.1% or so of the library.
IDE cell inh: inhibitors of human insulin-degrading enzyme in cells; P14735; HEK cells, FAbetaB cleavage, fluorescence polarization; inhibition, % at 5.59 µM; 320,000 tested, 0.41% active;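 active = percent inhibition above the average of all tested compounds plus 3 SD, set per screening campaign, cut at about 16% in these data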;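 also: IDE supplied by intact live HEK cells; FP after avidin binding of uncleaved biotin substrate so inhibition keeps polarization high; 0% = DMSO wells and 100% = 60 µM reference IDE inhibitor Ii1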
HDAC3 inhib: human HDAC3 inhibition; O15379; recombinant HDAC3, fluorogenic peptide/trypsin coupled, fluorescence; inhibition, % at 8.3 µM; 320,000 tested, 0.15% active; in the data active = inhibition above about 26%, passing the limit was not always enough; inconclusive = no clear call, values can overlap the other calls
Target sequence (O15379 whole entry, looked up): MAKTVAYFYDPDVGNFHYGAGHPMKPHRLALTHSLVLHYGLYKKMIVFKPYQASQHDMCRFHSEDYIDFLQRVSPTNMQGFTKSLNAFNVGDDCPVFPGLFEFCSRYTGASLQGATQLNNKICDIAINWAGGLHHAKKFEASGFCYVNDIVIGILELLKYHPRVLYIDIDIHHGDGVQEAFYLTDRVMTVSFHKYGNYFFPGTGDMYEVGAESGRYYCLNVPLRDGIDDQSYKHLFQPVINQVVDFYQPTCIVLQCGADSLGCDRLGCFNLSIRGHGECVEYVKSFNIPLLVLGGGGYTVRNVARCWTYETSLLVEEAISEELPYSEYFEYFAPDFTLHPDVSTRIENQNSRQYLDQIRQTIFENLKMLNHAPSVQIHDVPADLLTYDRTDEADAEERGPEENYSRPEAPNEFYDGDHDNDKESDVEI
IDE cell activ: boosts human insulin-degrading enzyme activity in HEK cells; FAbeta-B cleavage, fluorescence polarization; 0% vehicle, 100% cell-free pure enzyme wells; 340,000 tested, 0.073% active; activation, % at 5.96 µM;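 active = activation above the mean of all tested compounds plus 3 SD, set per screening campaign, cut at about 17% in these data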
LANA-H2B inh: blocks KSHV LANA binding to histone H2A/H2B; 320,000 tested, 0.6% active; inhibition, % (test concentration not listed); AID 2629; cell-free LANA-H2A/H2B peptide, fluorescence polarization; in the data active = inhibition mostly above about 10%, no sharp cut-off; inactive = mostly below about 6.7%
SUMO Mot1 rescue: inhibitors of SUMOylation pathway: yeast Mot1-301 growth rescue; AID 2716; 320,000 tested, 1% active; growth rescue, % at 18.8 µM; S. cerevisiae Mot1-301 growth rescue, ATP luminescence, 38.5C; percent above DMSO median, 100 means doubled;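 active = every valid replicate shows activation above 250% relative to neutral control wells; inactive = the rest, any valid replicate at or below 250%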;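 also: OY570 slx delta 5 strain wells were the positive control but not used for scaling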
Numbers without * were called inactive; ? = inconclusive; . = not tested or not shown; + = active, no number.

SMILES	IDE cell inh	HDAC3 inhib	IDE cell activ	LANA-H2B inh	SUMO Mot1 rescue
CN(CC(=O)Nc1cccc(F)c1)C(=O)c1cn(-c2ccccc2)nc1-c1ccc(Cl)cc1	3	11	0	156*	-11
COc1ccc(-c2csc3ncn(CC(=O)N4CCOCC4)c(=O)c23)cc1	9	2	7	16*	33
O=S(=O)(NC1CC2CCC1C2)c1ccc(Br)s1 (stereo not given)	-6	2	-4	1	450*
COc1ccccc1CNC(=O)C(=O)NCCC1CCCCN1S(=O)(=O)c1ccc(C)cc1 (stereo not given)	8	.	1	.	3
Cc1sc(NC(=O)c2ccccc2F)c(CN2CCCCC2)c1C	8	6	-2	1	-19
CC(C)(C)OC(=O)N1CCC(c2c(C(=O)NCC3CCN(C4CCCC4)C3)cnn2-c2ccccc2)CC1 (stereo not given)	1	0	4	1	11
NC(=O)NC(=O)COC(=O)CCCSc1nc2ccccc2s1	3	.	-1	-1	17
Cc1cccc(NC(=O)CSc2nc3ccccc3c(=O)n2C)c1	-2	-7	4	-1	-25
CCOC(=O)c1cccc(P(C)(C)=O)c1	-3	-4	19*	2	-6
O=C(Cn1cnc2ccccc2c1=O)N1CCc2ccccc2C1	2	-9	7	1	498*
CS(=O)(=O)N1CCN(C(=O)c2cc(-c3ccccc3)nc3ccccc23)CC1	3	-4	1	9.7*	36
O=C(O)C1CCN(S(=O)(=O)c2cccc3nonc23)CC1	3	-1	4	0	-11
Cc1ccc(CN2C(=O)N/C(=C\c3ccc(N4CCOCC4)cc3)C2=O)cc1	2	.	8	.	.
CCCc1nnc(NC(=O)COc2ccc3c(c2)OCO3)s1	-3	4	-1	-1	8
O=C(OCC(=O)N1CCCC1=O)c1ccc(Cl)cc1[N+](=O)[O-]	2	?	6	2	105
O=C(CSc1nnc2c(n1)[nH]c1ccccc12)NCc1ccco1	-6	0	5	-6	196
CC(C)Oc1ccc(C(CCN)C2CCCCC2)cc1 (stereo not given)	-3	1	0	-1	-3
Cc1cc(NC(=S)Nc2cccnc2)ccc1Br	0	3	6	4	2
COc1ccccc1NC(=O)c1c([N+](=O)[O-])cnn1C	3	7	4	15*	726
CC(C)OC(=O)c1ccc(OC(=O)c2cccnc2)cc1	2	47*	2	-6	-26
C/C(CC(=O)Nc1ccc(N(C)C)cc1)=N\NC(=O)c1ccncc1	1	-19	18*	0	-4
CC(=O)C[C@H](O)CC(=O)[C@@H]1OC(=O)[C@H](C)C/C=C\Cc2ccccc21	3	5	2	+	9
O=C1/C(=C\c2ccc(O)cc2)SC(=S)N1c1cccnc1	88*	2	-99	-8	16
O=C(CN1C(=O)NC2(CCCC2)C1=O)Nc1cccc(Cl)c1	4	-5	0	1	-9
CCOc1ccc(S(=O)(=O)N2CCN(Cc3ccc4c(c3)OCO4)CC2)cc1Cl	6	8	5	0	386*
SMILES	IDE cell inh	HDAC3 inhib	IDE cell activ	LANA-H2B inh	SUMO Mot1 rescue
N#C/C(=N\Nc1cccc2ccccc12)c1nnc2n1CCCCC2	2	-8	-12	6	+
CCC(C)c1ccc(NC(=O)c2cccnc2)cc1 (stereo not given)	-4	2	-3	4	-9
N#Cc1ccc(C#Cc2ccc3oc4ccccc4c(=O)c3c2)cc1	1	-4	1	25*	-14
COc1ccc(Cn2c(CO)cnc2SCC(=O)Nc2cc(C)on2)cc1	1	0	3	2	-24
Cc1c(Cl)cccc1N(CC(=O)O)S(C)(=O)=O	5	-3	0	11*	.
Cc1ccc(NC(=S)c2ccccc2)cc1	-1	1	2	-1	324*
COc1ccc(C(=O)n2cnc(N)n2)cc1	4	71*	0	0	-27
O=C(COc1nc2ccccc2nc1N1CCOCC1)Nc1ccc(S(=O)(=O)N2CCCC2)cc1	-4	-1	-2	3	-4
O=C(Nc1ccccc1Cl)c1cccc(NC(=O)c2cccs2)c1	.	-7	2	38*	43
CCN(c1ccc(OC)cc1)S(=O)(=O)c1csc(C(N)=O)c1	7	-3	6	4	275*
CC1=CC(=O)c2c(O)ccc(O)c2C1=O	-5	3	.	17*	-17
O=C(NC1CC1)C1CCN(C2CCN(Cc3ccccc3C(F)(F)F)CC2)CC1	2	5	-3	-1	313*
COc1ccc(OC)c(-c2oc3ccccc3c(=O)c2O)c1	-1	2	1	3.4*	264
CN(C(=O)c1ccc(NC(=O)Cc2ccc(NC(=O)C3CCCN(C(=O)C4CC4)C3)cc2)cc1)C1CCCC1 (stereo not given)	.	.	1	.	.
COc1ccc2o/c(=N\O)c(C(=O)Nc3ccccc3OC)cc2c1	28*	0	-2	-14	-23
COc1ccc2c(c1)C(=O)Cc1ccccc1O2	-1	0	1	17*	300
Nc1nc(CSc2nc3ccccc3[nH]2)nc(N2CCOCC2)n1	2	-5	3	-1	317*
CCN(CC(=O)Nc1ccc(N2CCOCC2)cc1)C(=O)COc1ccccc1OC	3	-2	-2	10*	7
Cc1cc(Cl)ccc1N=c1ssnc1Cl	8	7	-11	6	128
COc1cccc(COC(=O)C2CCN(C(=O)c3ccc(F)cc3)CC2)c1OC	1	-2	10	-2	.
N#CC1=C(N)Oc2cc(O)ccc2C1c1cccs1 (stereo not given)	8	3	-8	-5	84
N#CC(C#N)=C1C=CC=CN1/C(=C\c1ccccc1)C(=O)c1cccs1	1	4	-6	3	-5
Cc1onc(-c2ccccc2)c1C(=O)N1CCN(c2ccc([N+](=O)[O-])cc2)CC1	-6	2	2	16*	-16
CC1Cc2ccccc2N1C(=O)CSc1nccc(=O)[nH]1 (stereo not given)	-1	1	3	6	-14
CCOc1ccc2c(c1)c1nc3ccccc3nc1n2C	.	0	0	39*	105
